# Reference: the supplement of paper PMC10037445
# Over roughly 2,900 compounds, “NF-kB SEAP reporter activity, fold change vs agonist alone” has its median near 0.99; the highest 2% begin near 2.6. This is one part of a sample in which the highest values are shown more often than they occur.
# Legend:
# RAW-Dual [1] = assay: NF-kB SEAP reporter activity, fold change vs agonist alone; cytotoxicity flag (confluency mask): not cytotoxic; higher = enhanced NF-kB activity
# Summary of the method: (§1)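 RAW-Dual macrophages (50,000 cells/well in DMEM, 384-well plates) received 50 nL of library stock by pin tool, then a PRR agonist 1 h later, and were kept at 37 °C, 5% CO2. After 20 hours, supernatant was read for IRF by QuantiLuc luminescence and for NF-κB by QuantiBlue absorbance at 620 nm. Reporter activity is fold change over agonist-alone wells. Cytotoxic wells had IncuCyte confluency below 70% of agonist controls in both mask sets.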
# RAW-Dual [2] = assay: NF-kB SEAP reporter activity, fold change vs agonist alone; higher = enhanced NF-kB activity
# Summary of the method: as §1
# RAW-Dual [3] = assay: NF-kB SEAP reporter activity, fold change vs agonist alone; cytotoxicity flag (confluency mask): cytotoxic (confluency <70% of control); higher = enhanced NF-kB activity
# Summary of the method: as §1
# [4] = agonist: ODN 1826 (TLR9) 0.5 ug/mL
# [5] = agonist: Pam2CSK4 (TLR2/6) 0.1 ug/mL
# [6] = agonist: Pam3CSK4 (TLR2/1) 0.1 ug/mL
# [7] = library stock concentration (final ~1000-fold dilution): 10 mM, cytotoxicity flag (confluency mask): cytotoxic (confluency <70% of control), agonist: MPLA (TLR4) […]
# [8] = library stock concentration (final ~1000-fold dilution): 10 mM, cytotoxicity flag (confluency mask): not cytotoxic, agonist: Imiquimod (TLR7) […]
# [9] = library stock concentration (final ~1000-fold dilution): 10 mM, cytotoxicity flag (confluency mask): not cytotoxic, agonist: MPLA (TLR4) […]
smiles,measurement,setting,value
CN(C)c1ccc(O)c2c1CC1CC3C(N(C)C)C(=O)C(C(N)=O)=C(O)C3(O)C(=O)C1=C2O (stereo not given) (library stock concentration (final ~1000-fold dilution): 5 mM),NF-kB SEAP reporter activity,RAW-Dual [1]; agonist: LPS (TLR4) 0.1 ug/mL,1.03
same,NF-kB SEAP reporter activity,RAW-Dual [1]; [4],1.15
same,NF-kB SEAP reporter activity,RAW-Dual [1]; [5],0.833
same,NF-kB SEAP reporter activity,RAW-Dual [1]; [6],0.759
CN(C)c1ccc(O)c2c1CC1CC3C(N(C)C)C(=O)C(C(N)=O)=C(O)C3(O)C(=O)C1=C2O (stereo not given),NF-kB SEAP reporter activity,"RAW-Dual [2]; library stock concentration (final ~1000-fold dilution): 5 mM, cytotoxicity flag (confluency mask): not cytotoxic, agonist: Imiquimod (TLR7) […]",1.25
same,NF-kB SEAP reporter activity,"RAW-Dual [2]; library stock concentration (final ~1000-fold dilution): 5 mM, cytotoxicity flag (confluency mask): not cytotoxic, agonist: MPLA (TLR4) […]",0.933
CN(C)CCC=C1c2ccccc2C(C)(C)c2ccccc21.Cl (library stock concentration (final ~1000-fold dilution): 10 mM),NF-kB SEAP reporter activity,RAW-Dual [3]; agonist: LPS (TLR4) 0.1 ug/mL,1.45
same,NF-kB SEAP reporter activity,RAW-Dual [3]; [4],0.727
same,NF-kB SEAP reporter activity,RAW-Dual [3]; [5],0.53
same,NF-kB SEAP reporter activity,RAW-Dual [3]; [6],0.8
CN(C)CCC=C1c2ccccc2C(C)(C)c2ccccc21.Cl,NF-kB SEAP reporter activity,RAW-Dual [2]; [7],1.4
O=C(NO)c1cnc(NC2(c3ccccc3)CC2)nc1,NF-kB SEAP reporter activity,"RAW-Dual [2]; library stock concentration (final ~1000-fold dilution): 10 mM, cytotoxicity flag (confluency mask): cytotoxic (confluency <70% of control), agonist: Imiquimod (TLR7) […]",1.46
same,NF-kB SEAP reporter activity,RAW-Dual [2]; [7],2.22
O=C(NO)c1cnc(NC2(c3ccccc3)CC2)nc1 (library stock concentration (final ~1000-fold dilution): 10 mM),NF-kB SEAP reporter activity,RAW-Dual [3]; agonist: LPS (TLR4) 0.1 ug/mL,2.94
same,NF-kB SEAP reporter activity,RAW-Dual [3]; [4],1.6
same,NF-kB SEAP reporter activity,RAW-Dual [3]; [5],0.654
same,NF-kB SEAP reporter activity,RAW-Dual [3]; [6],1.4
CC(C)NCC(O)COc1ccc(COCCOC(C)C)cc1.O=C(O)/C=C/C(=O)O (stereo not given) (library stock concentration (final ~1000-fold dilution): 10 mM),NF-kB SEAP reporter activity,RAW-Dual [1]; agonist: LPS (TLR4) 0.1 ug/mL,1.05
same,NF-kB SEAP reporter activity,RAW-Dual [1]; [4],0.873
same,NF-kB SEAP reporter activity,RAW-Dual [1]; [5],0.984
same,NF-kB SEAP reporter activity,RAW-Dual [1]; [6],1.03
CC(C)NCC(O)COc1ccc(COCCOC(C)C)cc1.O=C(O)/C=C/C(=O)O (stereo not given),NF-kB SEAP reporter activity,RAW-Dual [2]; [8],0.869
same,NF-kB SEAP reporter activity,RAW-Dual [2]; [9],1.02
Cc1ccc(-c2c(-c3nn(C)c4ncnc(N5CCC(N6CCCCC6)C5)c34)cnn2C)cc1 (stereo not given) (library stock concentration (final ~1000-fold dilution): 10 mM),NF-kB SEAP reporter activity,RAW-Dual [1]; agonist: LPS (TLR4) 0.1 ug/mL,1.57
same,NF-kB SEAP reporter activity,RAW-Dual [1]; [4],0.856
same,NF-kB SEAP reporter activity,RAW-Dual [1]; [5],1.21
same,NF-kB SEAP reporter activity,RAW-Dual [1]; [6],1.16
Cc1ccc(-c2c(-c3nn(C)c4ncnc(N5CCC(N6CCCCC6)C5)c34)cnn2C)cc1 (stereo not given),NF-kB SEAP reporter activity,RAW-Dual [2]; [8],0.947
same,NF-kB SEAP reporter activity,RAW-Dual [2]; [9],1.09
Cc1nc(Nc2ncc(C(=O)Nc3c(C)cccc3Cl)s2)cc(N2CCN(CCO)CC2)n1.O,NF-kB SEAP reporter activity,RAW-Dual [2]; [8],0.326
same,NF-kB SEAP reporter activity,RAW-Dual [2]; [9],0.715
Cc1nc(Nc2ncc(C(=O)Nc3c(C)cccc3Cl)s2)cc(N2CCN(CCO)CC2)n1.O (library stock concentration (final ~1000-fold dilution): 10 mM),NF-kB SEAP reporter activity,RAW-Dual [1]; agonist: LPS (TLR4) 0.1 ug/mL,1.33
same,NF-kB SEAP reporter activity,RAW-Dual [1]; [4],0.661
same,NF-kB SEAP reporter activity,RAW-Dual [1]; [5],0.283
same,NF-kB SEAP reporter activity,RAW-Dual [1]; [6],0.215
CC1OC(OC2CCC3(C)C(CCC4(C)C3C=CC35OCC6(CCC(C)(C)CC63)C(O)CC45C)C2(C)CO)C(O)C(OC2OC(CO)C(O)C(O)C2O)C1O (stereo not given) (library stock concentration (final ~1000-fold dilution): 10 mM),NF-kB SEAP reporter activity,RAW-Dual [3]; agonist: LPS (TLR4) 0.1 ug/mL,0.221
same,NF-kB SEAP reporter activity,RAW-Dual [3]; [4],0.257
same,NF-kB SEAP reporter activity,RAW-Dual [3]; [5],0.0991
same,NF-kB SEAP reporter activity,RAW-Dual [3]; [6],0.143
CC1OC(OC2CCC3(C)C(CCC4(C)C3C=CC35OCC6(CCC(C)(C)CC63)C(O)CC45C)C2(C)CO)C(O)C(OC2OC(CO)C(O)C(O)C2O)C1O (stereo not given),NF-kB SEAP reporter activity,RAW-Dual [2]; [7],0.319
NC(=O)c1ccccn1 (library stock concentration (final ~1000-fold dilution): 10 mM),NF-kB SEAP reporter activity,RAW-Dual [1]; agonist: LPS (TLR4) 0.1 ug/mL,1.07
same,NF-kB SEAP reporter activity,RAW-Dual [1]; [4],0.942
same,NF-kB SEAP reporter activity,RAW-Dual [1]; [5],1.06
same,NF-kB SEAP reporter activity,RAW-Dual [1]; [6],0.836
Clc1ccc(N/N=C(\c2ccccc2)c2ccccn2)nc1 (library stock concentration (final ~1000-fold dilution): 10 mM),NF-kB SEAP reporter activity,RAW-Dual [1]; agonist: LPS (TLR4) 0.1 ug/mL,4.59
same,NF-kB SEAP reporter activity,RAW-Dual [1]; [4],1.18
same,NF-kB SEAP reporter activity,RAW-Dual [1]; [5],0.556
same,NF-kB SEAP reporter activity,RAW-Dual [1]; [6],1.76
Clc1ccc(N/N=C(\c2ccccc2)c2ccccn2)nc1,NF-kB SEAP reporter activity,RAW-Dual [2]; [8],1.5
same,NF-kB SEAP reporter activity,RAW-Dual [2]; [9],2.77
